Sampled rows, rich in hits. Any-hit rate of the full collection: about 1.9%.
PP1 counter = PP1-alpha (human) inhibition in PP5 counter-screen | P62136 | AID 2235 | 0.9% of 320,000 active | inhibition, % at 6.7 µM | purified PP1alpha, OMFP fluorescence;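 active = inhibition above the mean inhibition of all tested compounds plus 3 SD, computed separately for each screening campaign, cut at about 15% in these data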
PP5 primary = inhibitors of human protein phosphatase 5 (PP5); inhibition, % at 6.7 µM; purified PP5c, OMFP substrate fluorescence; P53041; AID 1987; 0.18% of 320,000 active;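 active = inhibition above the campaign's mean inhibition across all tested compounds plus 3 SD, cut at about 9.5% in these data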;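 note: 0% = DMSO only and 100% = 100 µM cantharidin control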
Target sequence (P53041 whole entry, looked up): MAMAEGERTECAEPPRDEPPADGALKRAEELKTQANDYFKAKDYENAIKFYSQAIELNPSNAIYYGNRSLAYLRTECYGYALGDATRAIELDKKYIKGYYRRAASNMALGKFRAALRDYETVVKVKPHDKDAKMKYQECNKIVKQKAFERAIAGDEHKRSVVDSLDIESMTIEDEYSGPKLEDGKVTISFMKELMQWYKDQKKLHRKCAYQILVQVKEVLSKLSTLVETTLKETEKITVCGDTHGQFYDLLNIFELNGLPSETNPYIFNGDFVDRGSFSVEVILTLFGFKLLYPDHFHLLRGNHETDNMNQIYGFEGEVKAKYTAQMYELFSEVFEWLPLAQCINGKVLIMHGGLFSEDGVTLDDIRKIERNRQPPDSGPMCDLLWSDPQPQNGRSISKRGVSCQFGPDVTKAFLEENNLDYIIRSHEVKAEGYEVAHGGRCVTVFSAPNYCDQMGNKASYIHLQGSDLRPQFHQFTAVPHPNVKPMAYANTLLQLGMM
ATG4B inh = inhibitors of human ATG4B cysteine protease. Q9Y4P1. ATG4B cleavage of LC3-PLA2, NBD-HPC fluorescence, 1 h. inhibition, % at 8.33 µM. 0.51% of 340,000 active. AID 504462; in the data active = inhibition above about 40%
H9c2 protect = protects H9c2 cardiomyocytes from peroxide injury | H2O2 injury protection, ATPLite, 2 h | protection from H2O2 cell death, % at 20 µM | 0.63% of 360,000 active;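 active = compounds giving at least 50% protection of heart cells from peroxide-induced death in the single-dose screen, raw or plate-pattern-corrected value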;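 note: 0% = DMSO wells with peroxide and 100% = DMSO wells without peroxide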
Active calls of the source: *; x = no result shown.

SMILES	PP1 counter	PP5 primary	ATG4B inh	H9c2 protect
CCc1ccc2c(c1)C(=O)C(=O)N2CC(=O)Nc1ccc(NC(=O)c2ccccn2)cc1	16*	3	0	2
Cc1csc2nc(O)c(C(=O)NCc3ccc4c(c3)OCO4)c(=O)n12	17*	-2	4	-8
Cc1ccc(CNc2ccc(N3CCN(C)CC3=O)cc2)cc1	x	x	-6	-1
CCCCn1c(NS(=O)(=O)c2ccccc2)c(S(=O)(=O)c2ccc(C)cc2)c2nc3ccccc3nc21	5	9	75*	-4
COc1ccc(-c2nnc(NC(=O)c3ccc(S(=O)(=O)N4CCc5ccccc5C4)cc3)o2)cc1	1	1	12	40
Cn1c(=O)c2cc(NC(=O)NCc3ccc(Cl)cc3Cl)ccc2n1Cc1ccc(F)cc1	x	x	x	-5
Brc1ccc(CSc2ccc3nnc(-c4cccnc4)n3n2)cc1	8	0	-14	68*
Cc1cc(C)c(NC(=O)CNC(=O)CSc2nnc(N)s2)c(C)c1	-1	2	-3	2
Cc1ccc(Cc2cnc(N3C(=N)SC(c4ccccc4)C3=O)s2)cc1 (centres undefined)	9	0	-1	20
CCCCN(C)C1=CC2=CC(=C(C#N)C#N)CCC2CC1 (centres undefined)	-72	-57	-75	-14
CCOc1ccccc1Nc1nnc(SCc2nnc(-c3cc(OC)c(OC)c(OC)c3)o2)s1	-1	2	-14	68*
COc1ccc(CNn2c(-c3cccs3)nc3ccccc3c2=O)cc1OC	1	2	4	67*
CCc1cc2cccc(C)c2nc1SCC(=O)N1CCN(C(=O)c2ccco2)CC1	-1	-1	-1	59*
O=C(Nc1nc(-c2ccccn2)cs1)c1cc(Cl)ccc1[N+](=O)[O-]	16*	0	-5	46
CCOC(=O)C1=CCN(S(=O)(=O)c2ccc(F)cc2)C1c1cccc(C)c1 (centres undefined)	x	x	x	-1
CC1(C)CC(Cc2ccc(C(=O)c3ccccc3)cc2)N(C(=O)OC(C)(C)C)N1 (centres undefined)	x	x	x	5
Cc1ccc(NC(=O)COC(=O)c2ccc(NC(=O)CC#N)cc2)cc1S(=O)(=O)N1CCOCC1	x	x	-9	2
O=C(Cc1n[nH]c(=O)c2ccccc12)OCC(=O)c1ccccc1	-2	2	1	61*
N#Cc1c(NC(=O)C2CC(c3ccccc3O)=NO2)sc2c1CCC2 (centres undefined)	5	1	3	-2
COc1ccccc1NC(=O)COC(=O)c1c(NC(C)=O)sc(C)c1C	x	x	x	5
CCOC(=O)N1CCN(C(=O)c2ccc3c(c2)NC(=O)/C(=C\c2cccc(C)c2)S3)CC1	6	4	-16	5
O=C(O)C1Nc2c(O)cccc2C2C=CCC12 (centres undefined)	50*	6	4	44
N#CCSc1nc2cc(C(=O)N3CCC(C(N)=O)CC3)ccc2c2nc3ccccc3n12	-4	-1	-3	52*
O=C(CCC1CCCCC1)Nc1ccccc1O	1	2	8	-12
CCc1c(C)nc(Nc2nc(C)c3ccc(OC)cc3n2)[nH]c1=O	-2	3	-1	66*
SMILES	PP1 counter	PP5 primary	ATG4B inh	H9c2 protect
COc1ccccc1-c1coc2cc(OC(=O)N3CCOCC3)ccc2c1=O	0	0	-7	0
CCC(Oc1ccc2c(=O)c(-c3ccccc3OC)coc2c1)C(=O)OCc1ccccc1 (centres undefined)	17*	0	8	-12
COc1cc(/C=N/NC(=O)c2cc(-c3ccc4c(c3)OCO4)n[nH]2)ccc1O	-1	3	-29	74*
Cc1c(Cl)cccc1NC(=O)CNC(=O)Cc1n[nH]c(=O)c2ccccc12	x	x	-4	88*
C[C@H]1COC(=O)CC/C=C\C[C@H](CC(=O)N(CCO)Cc2ccccc2)C(=O)N1	x	x	-1	14
C/C(=N/Nc1ccc([N+](=O)[O-])cc1)c1ccc(C)cc1C	2	8	8	-14
COC(=O)c1cccc(Nc2nc(-c3cccnc3)nc3ccccc23)c1	1	-2	-8	51*
Nc1c(C(=O)N/N=C/c2cccnc2)oc2nc(-c3ccco3)cc(-c3ccco3)c12	4	0	-7	77*
COc1ccc(-c2nnc(-c3cc(OC)c(OC)c(OC)c3)o2)cc1OC	3	4	-5	58*
O=C(CCC(=O)Nc1ccc(F)cc1)N/N=C/c1ccc(O)cc1O	1	3	2	74*
CCOc1ccc2[nH]c(C)c(CN3CCCCCC3)c(=O)c2c1	0	2	-4	6
CC1CC(C)CN(CCCNC(=O)CN2C(=O)c3cccnc3Oc3ccc(Cl)cc32)C1 (centres undefined)	-2	2	6	2
Cc1ccc(-c2nc3ccccc3[nH]2)cc1NC(=O)c1sc2cc(Cl)ccc2c1Cl	3	-1	8	1
Cc1cc(N2CCN(C)CC2)ccc1NC(=O)c1c2c(nc3ccccc13)CCN(Cc1ccccc1)C2	-3	-1	-5	-26

High-throughput results: PubChem, several laboratories
